# Assay results published in PubChem BioAssay AID1159580 (chemical genetic matrix, 2015).
# Hit rate of the full screen: of about 5,500 compounds, about 2,000 (36%) were called active. Roughly 18% stayed inconclusive and do not appear here. The list shows a part of the results. A number with no mark means an inactive call. No stated cut-off is given here; in the data, active means normalized growth mostly below about 0.91 (no sharp cut-off); inconclusive means no clear call, values can overlap the other calls; inactive means mostly above about 0.92.
# Experiment: chemical genetic growth profiling, strain panel (AID 1159580);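 further: tested at 20 µM; growth read once vehicle control cultures reached saturation at 30 °C; 1 = growth at the plate median or of vehicle wells; lower values mean less growth of the strain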
# Conditions: S. cerevisiae deletion strains, growth OD
# [1] = locus YDL101C, strain DUN1, hits give low values
# [2] = locus YHR030C, strain SLT2, hits give low values
compound,measurement,setting,value
Cc1c(Cc2ccc(F)cc2)c(=O)oc2cc(O)ccc12,normalized growth,"locus YAR019C, strain CDC15, hits give low values",0.973
same,normalized growth,"locus YBL105C, strain PKC1, hits give low values",0.986
same,normalized growth,"locus YBR135W, strain CKS1, hits give low values",0.98
same,normalized growth,"locus YBR136W, strain MEC1, hits give low values",0.963
same,normalized growth,"locus YBR160W, strain CDC28, hits give low values",0.981
same,normalized growth,"locus YDL017W, strain CDC7, hits give low values",0.983
same,normalized growth,"locus YDL028C, strain MPS1, hits give low values",0.976
same,normalized growth,[1],0.979
same,normalized growth,"locus YDL108W, strain KIN28, hits give low values",0.978
same,normalized growth,"locus YDL132W, strain cdc53, hits give low values",0.978
same,normalized growth,"locus YDL214C, strain PRR2, hits give low values",0.967
same,normalized growth,"locus YDR052C, strain DBF4, hits give low values",0.987
same,normalized growth,"locus YDR054C, strain cdc34, hits give low values",0.975
same,normalized growth,"locus YDR226W, strain ADK1, hits give low values",0.987
same,normalized growth,"locus YDR477W, strain SNF1, hits give low values",0.971
same,normalized growth,"locus YER123W, strain YCK3, hits give low values",0.99
same,normalized growth,"locus YER133W, strain GLC7, hits give low values",0.977
same,normalized growth,"locus YFL009W, strain cdc4, hits give low values",0.973
same,normalized growth,"locus YFL029C, strain CAK1, hits give low values",0.97
same,normalized growth,"locus YFR003C, strain YPI1, hits give low values",0.985
same,normalized growth,"locus YFR019W, strain FAB1, hits give low values",0.988
same,normalized growth,"locus YFR028C, strain CDC14, hits give low values",0.972
same,normalized growth,"locus YGR040W, strain KSS1, hits give low values",0.954
same,normalized growth,"locus YGR052W, strain FMP48, hits give low values",1.02
same,normalized growth,"locus YGR092W, strain DBF2, hits give low values",0.944
same,normalized growth,[2],0.83 (active)
same,normalized growth,"locus YHR079C, strain IRE1, hits give low values",0.91
same,normalized growth,"locus YHR082C, strain KSP1, hits give low values",0.968
same,normalized growth,"locus YHR205W, strain SCH9, hits give low values",0.958
same,normalized growth,"locus YIL147C, strain SLN1, hits give low values",0.983
same,normalized growth,"locus YJL095W, strain BCK1, hits give low values",0.923
same,normalized growth,"locus YJL128C, strain PBS2, hits give low values",0.956
same,normalized growth,"locus YJL157C, strain FAR1, hits give low values",0.966
same,normalized growth,"locus YJR016C, strain ILV3, hits give low values",0.982
same,normalized growth,"locus YJR066W, strain TOR1 (second series), hits give low values",0.976
same,normalized growth,"locus YJR066W, strain TOR1, hits give low values",0.957
same,normalized growth,"locus YKL048C, strain ELM1, hits give low values",0.969
same,normalized growth,"locus YKL067W, strain YNK1, hits give low values",0.979
same,normalized growth,"locus YKL101W, strain HSL1, hits give low values",0.967
same,normalized growth,"locus YKL193C, strain SDS22, hits give low values",0.976
same,normalized growth,"locus YKL203C, strain TOR2, hits give low values",1.01
same,normalized growth,"locus YLR113W, strain HOG1, hits give low values",0.903
same,normalized growth,"locus YLR133W, strain CKI1, hits give low values",0.968
same,normalized growth,"locus YLR403W, strain SFP1, hits give low values",0.969
same,normalized growth,"locus YML070W, strain DAK1, hits give low values",0.999
same,normalized growth,"locus YMR001C, strain CDC5, hits give low values",0.978
same,normalized growth,"locus YMR205C, strain PFK2 (second series), hits give low values",0.974
same,normalized growth,"locus YMR277W, strain FCP1, hits give low values",0.974
same,normalized growth,"locus YNL006W, strain LST8, hits give low values",0.975
same,normalized growth,"locus YNL020C, strain ARK1, hits give low values",0.96
same,normalized growth,"locus YNL161W, strain CBK1, hits give low values",0.974
same,normalized growth,"locus YNL183C, strain NPR1, hits give low values",0.939
same,normalized growth,"locus YNL207W, strain RIO2, hits give low values",0.97
same,normalized growth,"locus YNL222W, strain SSU72, hits give low values",0.976
same,normalized growth,"locus YNL307C, strain MCK1 (second series), hits give low values",0.984
same,normalized growth,"locus YOL078W, strain AVO1, hits give low values",0.973
same,normalized growth,"locus YOL136C, strain PFK27, hits give low values",0.964
same,normalized growth,"locus YOR061W, strain CKA2, hits give low values",0.957
same,normalized growth,"locus YOR119C, strain RIO1, hits give low values",0.977
same,normalized growth,"locus YOR231W, strain MKK1, hits give low values",0.926
same,normalized growth,"locus YOR329C, strain SCD5, hits give low values",0.979
same,normalized growth,"locus YPL031C, strain PHO85, hits give low values",0.947
same,normalized growth,"locus YPL153C, strain RAD53, hits give low values",0.962
same,normalized growth,"locus YPL204W, strain HRR25, hits give low values",0.98
same,normalized growth,"locus YPL209C, strain IPL1, hits give low values",0.982
same,normalized growth,"locus YPL256C, strain CLN2, hits give low values",0.899
same,normalized growth,"locus YPR025C, strain CCL1, hits give low values",0.977
same,normalized growth,"locus YPR106W, strain ISR1, hits give low values",0.984
same,normalized growth,"locus YPR111W, strain DBF20, hits give low values",0.971
same,normalized growth,"strain NNK1, hits give low values",0.984
same,normalized growth,"strain TSCII, hits give low values",0.978
CCCc1cc(=O)c2ccc(O)cc2o1,normalized growth,"locus YAL013W, strain DEP1, hits give low values",0.975
same,normalized growth,"locus YBR229C, strain ROT2, hits give low values",1
same,normalized growth,"locus YCL061C, strain MRC1, hits give low values",0.976
same,normalized growth,[1],0.947
same,normalized growth,"locus YDL134C, strain PPH21, hits give low values",0.996
same,normalized growth,"locus YDR150W, strain NUM1, hits give low values",0.967
same,normalized growth,"locus YEL061C, strain CIN8, hits give low values",1
same,normalized growth,"locus YGR078C, strain PAC10, hits give low values",0.969
same,normalized growth,[2],0.919
same,normalized growth,"locus YHR087W, strain rtc3, hits give low values",1.03
same,normalized growth,"locus YJR043C, strain POL32, hits give low values",1
same,normalized growth,"locus YJR075W, strain HOC1, hits give low values",1.01
same,normalized growth,"locus YLR039C, strain RIC1, hits give low values",0.957
same,normalized growth,"locus YLR058C, strain SHM2 (second series), hits give low values",0.986
same,normalized growth,"locus YLR085C, strain ARP6, hits give low values",0.964
same,normalized growth,"locus YLR262C, strain YPT6, hits give low values",1.01
same,normalized growth,"locus YML094W, strain GIM5, hits give low values",1.02
same,normalized growth,"locus YMR219W, strain ESC1, hits give low values",0.998
same,normalized growth,"locus YMR263W, strain SAP30, hits give low values",0.995
same,normalized growth,"locus YNL128W, strain TEP1, hits give low values",0.97
same,normalized growth,"locus YNL153C, strain GIM3, hits give low values",0.993
same,normalized growth,"locus YNL298W, strain CLA4 (second series), hits give low values",0.971
same,normalized growth,"locus YNL322C, strain KRE1, hits give low values",0.966
same,normalized growth,"locus YNR030W, strain Alg12, hits give low values",0.985
same,normalized growth,"locus YOL006C, strain TOP1, hits give low values",0.933
same,normalized growth,"locus YPL055C, strain LGE1, hits give low values",1.05
same,normalized growth,"locus YPL241C, strain CIN2, hits give low values",0.988
same,normalized growth,"locus YPR135W, strain CTF4, hits give low values",0.943
